The structures appear in SMILES notation. Among all 280,000 compounds or so, about 1,700 (0.61%) were called active. The entries come from a sample that favours actives as a whole. A number with no mark means an inactive call. Rule as the data show it: active = inhibition mostly above about 24% (no sharp cut-off); inactive = mostly below about 32%.

The experiment in a line: NALP1 inflammasome inhibitors in reconstituted yeast, colorimetric, S. cerevisiae, triplicate retest (AID 2071). The settings on record: S. cerevisiae NALP1/ASC/caspase-1 growth, X-gal OD620, 72 h, active compounds read high; at 10 µM unless noted.
One may read the inhibition as the change of the read-out against control, counted positive when it falls. On to `COCc1c(N)c(C)nc(Cl)c1C#N`, for which the inhibition is -22.9%.

As for `COc1ccc(-n2nc(C(=O)NCC(=O)N3CCN(c4ccccc4OC)CC3)c3ccccc3c2=O)c(OC)c1`, the inhibition is 20.4%.

Turning to `Cc1ccc(NC(=O)c2cc3ccccc3o2)cc1`, the inhibition was 8.6%.

As to `Cc1cccc(NC(=O)c2ccc(S(=O)(=O)N(C)CC3CCCO3)cc2)c1C` (stereo not given), the inhibition is 15.7%.

For `C=CS(=O)c1sc(Cl)c(N2CCOCC2)c1[N+](=O)[O-]` (stereo not given), the inhibition is 37.6% (active).

`Cn1c(SCC(=O)C(C)(C)C)nnc1-c1ccccn1`: the inhibition is 43.3% (active).

As for `Cc1nc(Cl)c(C#N)c2c1CCCC2`, the inhibition was 41.9% (active).

As for `Cn1c(SCC(=O)c2ccc(F)cc2)nnc1-c1ccccn1`, the inhibition was 4.2%.

Turning to `COc1ccc(N2C(=O)C3CCCN3C2c2cccc(OC)c2)cc1` (stereo not given), the inhibition was -8.3%.

In the case of `CC(C)CC(=O)NC(=S)Nc1ccc(F)cc1F`, the inhibition was 42.9% (active).

For the compound `Cc1cc(NC(=O)c2ccccc2C)no1`, the inhibition was 17%.

`COc1ccc(NCCc2ccccn2)cc1`: the inhibition was 8.9%.

Regarding `O=C(Nc1ccc(C(=O)N2CCOCC2)cc1)Nc1cccc(C(F)(F)F)c1`, the inhibition is -1.5%.

In the case of `COc1cccc(NC(=O)[C@H](Cc2c[nH]c3ccccc23)NC(=O)[C@@H]2Cc3ccccc3CN2)c1`, the inhibition was 17.2%.

Turning to `O=C(CN1CCCCCC1)Nc1ccc(Br)cc1[N+](=O)[O-]`, the inhibition was -4.1%.

On to `O=C(Nc1nnc(C2CC2)s1)c1cc(Cl)sc1Cl`, for which the inhibition was 5.9%.

Consider `CC(C)CC(=O)NC(=S)Nc1cc(C(=O)O)ccc1Cl`, for which the inhibition is 11.6%.

On to `COc1ccc(CCNC(=O)C(=O)NCC2OCCN2S(=O)(=O)c2cccs2)cc1OC` (stereo not given), for which the inhibition is 0.8%.

Regarding `COc1ccccc1C(=O)COC(=O)CNS(=O)(=O)c1ccc(NC(C)=O)cc1`, the inhibition was 16.9%.

As to `Cc1ccc(S(=O)(=O)N2CCN=C2SCc2c(F)cccc2Cl)cc1`, the inhibition is 14.5%.

For `CCn1c(SCC(=O)NC2CC2)nnc1-c1ccccn1`, the inhibition was 20%.

For `CN(c1ccc(O)cc1)c1nc(-c2cccnc2)cs1`, the inhibition was 12.3%.

Take `CCOCCCNC(=O)C(NC(=O)c1ccc(=O)[nH]c1)c1ccc(C)cc1` (stereo not given): the inhibition is -4%.

For the compound `Cc1nc(NCc2ccccc2)c(C(N)=O)c2c1COC(C)(C)C2`, the inhibition was 37.7% (active).

For `CCOCCCNC(=O)C(NC(=O)c1ccc(=O)[nH]c1)c1ccc(Cl)cc1` (stereo not given), the inhibition is 38.8% (active).

For `COc1ccc(-c2c(C#Cc3ccccc3)c3ccccc3n2C)cc1`, the inhibition is 15.3%.

Turning to `Cc1ccccc1C(=O)NC(=S)NC1CC1`, the inhibition was 12.2%.

For the compound `COc1ccc(N2C(=O)C3CCCN3C2c2cccs2)cc1` (stereo not given), the inhibition was 11.5%.

For the compound `COc1cccc(-n2c(SCC(=O)NC3CCCCC3)nc3n[nH]c(C)c3c2=N)c1`, the inhibition is -7.2%.

Consider `Cc1ccc(-n2c(SCC(=O)NCCC3=CCCCC3)nc3n[nH]c(C)c3c2=N)cc1Cl`, for which the inhibition is 39.4% (active).

In the case of `Cc1[nH]n(C(N)=S)c(=O)c1N=Nc1ccc(Cl)cc1Cl`, the inhibition was 0.4%.

On to `CC1Cc2cc(/C(O)=C3\C(=O)C(=O)N(Cc4cccnc4)C3c3ccccc3F)ccc2O1` (stereo not given), for which the inhibition is 29.4%.

Turning to `O=C(NCc1cccs1)C1CCN(S(=O)(=O)c2ccc(Cl)cc2)CC1`, the inhibition was 23.6% (active).

For `CCCCNC(=O)CSc1nc2n[nH]c(C)c2c(=N)n1-c1cccc(Cl)c1C`, the inhibition is -3.5%.

Turning to `O=C(NCC(=O)N1CCN(c2ncc(C(F)(F)F)cc2Cl)CC1)c1ccc(Br)o1`, the inhibition is 6.1%.

As for `CCc1ccc(/C=N/NC(=O)c2nnn(-c3nonc3N)c2CN2CCc3ccccc32)cc1`, the inhibition was 0%.

Consider `Cn1c(SCC(=O)Nc2ccc(Br)cc2F)nnc1-c1ccco1`, for which the inhibition is 31.1% (active).

Consider `CCOCCCNC(=O)C(NC(=O)c1ccccc1O)c1ccccc1` (stereo not given), for which the inhibition is -7.8%.

As for `O=C(NCCCc1ccccc1)C(=O)NCC1OCCN1S(=O)(=O)c1ccccc1` (stereo not given), the inhibition was -4.3%.

For the compound `O=C(NCc1cccs1)C1CCN(S(=O)(=O)c2ccc3c(c2)OCCO3)CC1`, the inhibition was -1.6%.

As for `CCCCNC(=O)CSc1nnc(-c2ccco2)n1C`, the inhibition is 10.9%.

Consider `Cc1ccc(-n2ncc(C(=O)NC3CC3)c2C2CCN(C(=O)OC(C)(C)C)CC2)c(C)c1`, for which the inhibition was -2.6%.

For `Cc1ccccc1NC(=O)NCc1ccco1`, the inhibition is 23.9%.

As for `COc1cc(C2C(C(=O)c3ccc(C)o3)=C(O)C(=O)N2Cc2cccnc2)ccc1O` (stereo not given), the inhibition was -2.8%.

Turning to `COc1ccc(N(C)C(=O)C2CCN(S(=O)(=O)c3cccc4nsnc34)CC2)cc1`, the inhibition was 9.7%.

`O=C(NCc1ccc(Cl)cc1)C1CCN(S(=O)(=O)c2cccs2)CC1`: the inhibition is 4%.

Consider `COc1cccc(CNc2ncc(-c3ccccc3)n2C)c1`, for which the inhibition was -8.5%.

Turning to `Cn1c(SCC(=O)c2cccs2)nnc1-c1ccco1`, the inhibition is 14.7%.

In the case of `Cc1nc(NCCN)c(C#N)c2c1COC(C)(C)C2`, the inhibition was 8.1%.

For the compound `COc1ccc(C2C(C(C)=O)=C(O)C(=O)N2Cc2cccnc2)cc1` (stereo not given), the inhibition was 33.6% (active).

For the compound `O=C(CCCCCn1c(=S)[nH]c2ccsc2c1=O)NC1CCCCC1`, the inhibition was -20.3%.

With `CCOCCCNC(=O)C(NC(=O)CNC(=O)c1ccccc1)c1ccc(OC)cc1` (stereo not given), the inhibition was -2.8%.

As for `CC(=O)Nc1ccc(NC(=O)CS(=O)(=O)c2cn(CC(=O)N3CCCCC3)c3ccccc23)cc1`, the inhibition is 5.8%.

In the case of `CC(C)Cc1nc(Cl)c(C#N)c2c1CCC2`, the inhibition was 8%.

Turning to `CC(=O)c1ccc(NC(=S)NC(=O)CC(C)C)cc1`, the inhibition was 27.8%.

Turning to `COc1ccc(C2C(C(C)=O)=C(O)C(=O)N2CCc2c[nH]c3ccccc23)cc1` (stereo not given), the inhibition was 5.6%.

Turning to `CCOCCCNC(=O)C(NC(=O)CNC(=O)c1ccccc1)c1ccc(C)cc1` (stereo not given), the inhibition was 38.2% (active).

Take `CC(C)(C)NC(=O)NCc1ccco1`: the inhibition was 41.4% (active).

As to `CCOCCCNC(=O)C(NC(=O)Cc1c[nH]c2ccccc12)c1ccc(OC)cc1` (stereo not given), the inhibition is 6.3%.

On to `O=C(NC(=S)Nc1ccc(Cl)cc1Cl)C1CC1`, for which the inhibition was 10.6%.

For `CC(C)(C)c1ccc(NC(=O)NCc2ccco2)cc1`, the inhibition is 21.4%.

With `CC1(C)Cc2cccc(OCC(=O)NCc3ccccc3)c2O1`, the inhibition was -5.5%.

With `O=C(CN1CCN(C(=O)C2CCCO2)CC1)Nc1c(Cl)cccc1Cl` (stereo not given), the inhibition was 17.6%.

Consider `COc1ccc(N2C(=O)C3CCCN3C2c2cc(OC)c(OC)cc2OC)cc1` (stereo not given), for which the inhibition is 41.6% (active).

Consider `FC(F)(F)c1nnc2c3ccccc3c(Cl)nn12`, for which the inhibition was 2.1%.

The values are drawn from PubChem BioAssay AID2071 (Sanford-Burnham Center for Chemical Genomics, 2009).
